Among the data in PubChem BioAssay (EPA / NIEHS) are outcome values, retold here.

Each structure is given as a SMILES string. Activity calls are given as the source filed them. The calls were made as follows: active = hit-call score of the fitted dose curve at least 0.9, where 1 is the maximum; inactive = score below 0.9.

Read-out in this test: Bcl-2 (BID) gene, BID (gene 637)
Put plainly: LTEA_HepaRG_BID: Life Technologies and Expression Analysis (LTEA) Assay for Bcl-2 (BID) gene using HepaRG (AID 2283476). To be noted: mRNA level, 48 h; actives raise or lower the signal. On the procedure:
LTEA_HepaRG is a cell based, multiplexed-readout assay that uses HepaRG, a human liver cell line, with measurements taken at 48 hours after chemical dosing on a 96-well plate.LTEA_HepaRG_BID is one of 102 assay component(s) measured in the LTEA HepaRG cell culture assay. It is a marker of Cell proliferation, survival, death.Data from the assay component LTEA_HepaRG_BID was analyzed into 1 endpoint. This assay endpoint, LTEA_HepaRG_BID, was analyzed with bidirectional fitting relative to DMSO as the negative control and baseline of activity. Using a type of inducible reporter, measures of mRNA induction for gain or loss-of-signal activity can be used to understand regulation of transcription factor activity. To generalize the intended target to other relatable targets, this assay endpoint is annotated to the cell cycle intended target family, where the subfamily is Cell proliferation, survival, death.
A total of 1060 chemcials from the ToxCast library were tested in eight-point concentration-response experiments. Cell culture and cytotoxicity assays were conducted at Thermo Fisher Scientific's Custom Services facility (Madison, WI). A single lot of human HepaRG cells (Thermo Fisher Scientific, Frederick, MD) was used for the cell culture experiments. 96-well format collagen type I coated plates of human HepaRG cells were prepared using established methods. Briefly, cryopreserved HepaRG cells were thawed, plated at a density of approximately 100,000 cells/well in HepaRG Thaw, Plate, and General Purpose media (HPRG770, Thermo Fisher Scientific), and incubated for 48 hours. 0.5% DMSO was selected as vehicle control to balance the requisite need of DMSO in HepaRG cultures to maintain differentiation (for example, baseline metabolism, proportions of hepatocytes vs. cholangiocytes), while enabling further hepatic receptor pathway activation (for example, PXR and CAR) in response to chemical exposure. 48 hours after plating, the culture medium was replaced with HepaRG Serum-Free Incudtion Media. Cells were exposed to each test chemical in duplicate and maintained in CO2 incubators for another 48 hours. Chemical plates were thawed to room temperature and 200x concentrations of treatment groups were prepared. 8-point conentration-reponse curves were made with the highest exposure at 100 uM, followed by half-log dilutions, all in 0.5% DMSO. Each test plate contained variouse controls, induction positive controls (1mM phenobarbital), cytotoxicity positive controls ([…] aflatoxin B1), vehicle controls (0.5% DMSO), and total lysis controls (0.5% DMSO). Cell morphology images were taken using an Essen IncuCyte FLR automated microscope, with six 96-well plates imaged in about 24 minutes. Images were captured and exported and JPEG files. Spent culture media was transfered to black-well plates for the LDH assay, and remaining media was sorted at -80 C for later use. Cells were treated with RLT buffer and frozen until shipped for gene expression analysis. Total RNA was isolated from the cell suspension in 75 uL of Buffer RLT (Qiagen, Germantown, MD 20874) by Quintiles/Expression Analysis (Durham, NC) using a custom isolation procedure. Total RNA from each plate well was transferred to a preamplification plate. Fluidigm's 96.96 Dynamic ArrayTM (Fluidigm, Amsterdam, the Netherlands) technology was used for gene expression analyses by quantitative reverse transcription polymerase chain reaction (qRT-PCR, performed by Quintiles/Expression Analysis, Durham, NC)89. Standard TaqManTM Assays (Applied Biosystems/ThermoFisher Scientific, Foster City, CA) were used to assess the expression of 93 genes selected based on their selectivity and sensitivity to important hepatic receptors known to be modulated by environmental chemicals; importance in human hepatocyte functionality; and hepatotoxicity. […]
Regarding `O=C(O)C1(c2ccc3c(c2)OC[C@H](Cc2ccc(-c4ccccc4)cc2)[C@H]3O)CCCC1`, the outcome was inactive.
To `CN(C)C(=S)S` belongs “inactive”; to `CC(C)O.CC(C)O.OCCN(CCO)CCO.OCCN(CCO)CCO.[Ti]`, “inactive”.
For the compound `CC(C)(C)c1ccccc1O`, the outcome was inactive.
To `Cc1cc(C)cc(C)c1` belongs “inactive”; to `OCCN(CCO)CCO`, “inactive”; to `N#Cc1cccnc1`, “inactive”.
To `O=C(N[C@H]1CN2CCC1CC2)c1ccc2c(c1)OCCO2` belongs “inactive”; to `Oc1c(Cl)cc(Cl)cc1Cl`, “inactive”; to `CCCCCCCCCCCCc1cccc(S(=O)(=O)O)c1`, “inactive”.
Take `Clc1cccc(Cl)c1Cl`: the call was inactive.
As for `COc1ccccc1N`, the compound was called inactive.
To `Clc1cccc(Cl)c1` belongs “inactive”; to `Oc1cc(Cl)c(Cl)cc1Cl`, “inactive”.
